Source: PubChem (National Center for Advancing Translational Sciences (NCATS))
KB-V1 cytotox = KB-V1 MDR subline cytotoxicity; KB-V1 MDR cells viability, CellTiter-Glo, 72 h; Potency, µM (doses to about 46.1 µM), actives largely listed as cytotoxic; 3.4% of 400,000 active; AID 1347076; note: % is set by controls: 0 for no effect and ±100 for the full control effect; nearly all actives have a fitted effect of over 60% in size
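KB-V1 cells (P-gp-expressing MDR subline of KB-3-1) in phenol-red-free DMEM with 10% FBS were exposed to library compounds over a concentration series for 72 h at 37 degrees C. Viability read by CellTiter-Glo luminescence; concentration-effect curves fitted after normalization.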
PTAP TSG101 blk = blocks PTAP/TSG101 interaction to inhibit HIV-1 budding. Q99816. Fluorescence polarization, FITC-PTAP peptide / Tsg101 binding. Potency, µM (titrated, usually from 115 µM), for inactives: at the top dose activity change, negative = inhibition, most hits filed as inhibitors. 340,000 tested, under 10 active; active = well fitted inhibition curve with a large enough effect in the main read-out, with a control signal flat, not every such curve was filed as active; inconclusive = small, poorly fitted or top-dose-only effect, or effect the other way, or a change in a side signal; inactive = no such curve, though single readings can be large or run the other way; note: % of control where 0% means no effect
Target sequence (Q99816 whole entry, looked up): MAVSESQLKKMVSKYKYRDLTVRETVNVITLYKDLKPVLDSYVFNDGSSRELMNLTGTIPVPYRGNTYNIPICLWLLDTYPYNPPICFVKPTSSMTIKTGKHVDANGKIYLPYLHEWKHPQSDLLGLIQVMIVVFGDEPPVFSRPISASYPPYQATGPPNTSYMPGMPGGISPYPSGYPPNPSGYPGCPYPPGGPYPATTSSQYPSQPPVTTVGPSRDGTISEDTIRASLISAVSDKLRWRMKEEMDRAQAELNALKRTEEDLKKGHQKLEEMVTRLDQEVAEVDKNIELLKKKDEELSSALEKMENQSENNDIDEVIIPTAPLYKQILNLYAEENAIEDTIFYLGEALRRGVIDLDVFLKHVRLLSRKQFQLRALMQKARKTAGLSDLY
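Tsg101 binding domain (10 uM final) was mixed with compound and a FITC-labeled PTAP peptide (50 nM final) in HEPES pH 7.5 buffer with NaCl, Tween 20, EDTA and TCEP; fluorescence polarization was read after 20 min at r.t.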
SW480 rerep = inducers of DNA re-replication in SW480 colon cancer cells | SW480 DNA re-replication, Hoechst DNA content imaging, 48 h | Potency, µM (doses to about 46.1 µM), for the others: at the top dose re-replication activation, usual class: activators | 1.8% of 340,000 active; note: % of control where 0% means no effect; nearly all actives have a fitted effect of over 55% in size
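Cells (250 per well) received 23 nL compound or DMSO by pin tool and were kept 48 hr at 37 C, 5% CO2. Nuclei were then stained with Hoechst for 40 min and scanned for DNA content.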
KB-3-1 cytotox = kills parental KB-3-1 adenocarcinoma cells; AID 1347075; Potency, µM (top dose mostly 46.1 µM), hits mostly cytotoxic; 1.4% of 400,000 active; KB-3-1 viability, CellTiter-Glo ATP luminescence, 72 h; note: % is set by controls: 0 for no effect and ±100 for the full control effect; nearly all actives have a fitted effect of over 60% in size
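Luminescent ATP read-out (CellTiter-Glo) measures survival of drug-naive KB-3-1 cells after 72 h compound exposure at 37 °C. Titration series was screened from lowest to highest concentration, with DMSO vehicle plates as background controls.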
MCF10A rerep = DNA re-replication induction in MCF 10a cells | 2.9% of 350,000 active | MCF 10A DNA re-replication, Hoechst nuclear intensity, 48 h | Potency, µM (top dose mostly 46.1 µM), without a hit: at the highest dose activity, positive = re-replication, usual class: activators | AID 624296; note: % of control where 0% means no effect; nearly all actives have a fitted effect of over 50% in size
PINK1 modulator = PINK1 expression modulation | PINK1 immunofluorescence, high-content cytometry, 24 h | Potency, µM (series often up to 76.6 µM), for the others: at the top dose activation (PINK1 increase), most hits filed as activators | 0.2% of 410,000 active | AID 624263; active = well fitted activation curve with a large enough effect; inconclusive = small, poorly fitted or top-dose-only effect; cell line not stated here; note: % of control where 0% means no effect; nearly all actives have a fitted effect of over 65% in size
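PINK1 protein, normally rapidly degraded, was detected by immunofluorescence after 24 hour compound treatment of a stable cell line. Titration data (5 concentrations) came from laser-scanning cytometry, with CCCP-treated wells as controls.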
Starred values were filed as active, the others as inactive; i = inactive; ? = inconclusive; . = no result given; [ ] = dose if it differs, or a comment. This is a sample that favours compounds with a hit; in the whole collection about 6.8% have one here. Unless noted, calls come from the whole dose curve; as a rule, active = well fitted curve in the direction sought with a large enough effect; inconclusive = small, poorly fitted or top-dose-only effect, or another doubt; inactive = no such curve, though single readings can be large; an effect the other way counts as inactive or inconclusive. Potency is the fitted concentration of half-maximal effect.

SMILES	KB-V1 cytotox	PTAP TSG101 blk	SW480 rerep	KB-3-1 cytotox	MCF10A rerep	PINK1 modulator
N#C/C(=C\c1ccccc1)C(=O)N1CCN(c2ccccc2F)CC1	i	-1.0%	4.9%	i	?	2.4%
O=C(COC(=O)c1ccc2[nH]c3c(c2c1)CCCC3)Nc1ccccc1Cl	i	1.4%	-1.2%	i	17.1%	8.5%
Cc1ccc(Cn2c(C)c(CNCc3ccccc3F)c(C(=O)O)c2C)cc1	?	.	.	i	.	-1.4%
CC(=NCc1cccc(Cl)c1)c1nc(-c2ccco2)oc1O	i	-3.7%	-8.8%	5.8µM*	?	2.3%
O=C(Cc1ccccc1)NC(=S)Nc1cc(C(F)(F)F)ccc1Cl	i	-4.6%	13.7%	i	22.8%	16.3%
C#CCOCCOCCOCCNc1nc(N2CCN(C(=O)CCCCCCCCCCNC(=O)[C@H](CCCCN)n3cc(C)nn3)CC2)nc(N2CCN(C(=O)CCCCCCCCCCNC(=O)[C@@H]([C@H](C)O)n3cc(C)nn3)CC2)n1	?	-4.1%	-2.3%	20.6µM*	?	1.7%
CC(=O)Nc1ccc(N=c2cc([N+](=O)[O-])cc(Cl)n2O)cc1	?	-2.2%	23.1µM*	?	?	0.2%
O=C1CC[C@@H](CN(Cc2cccnc2)C2CCN(c3ccc(NC(=O)c4cnccn4)cc3)CC2)N1	.	.	.	.	.	0.5%
Cc1ccc2c(c1)c1c(c(=O)n(-c3cccc(Cl)c3)c(=O)n1C)n2C	i	.	.	i	.	-0.2%
COc1cccc(-c2cc(C(=O)Nc3cccnc3)no2)c1	?	-5.2%	5.2%	?	9.2µM*	3.2%
CN(C)Cc1ccccc1Sc1ccccc1Br	i	0.0%	-2.7%	i	2.2%	1.7%
COc1ccc(C(=O)NC(=C(Cl)Cl)S(=O)(=O)c2ccc(C)cc2)cc1	?	-1.7%	13µM*	?	10.3µM*	-0.1%
CC(=O)C1=C(O)C(=O)N(c2ccc(Br)cn2)C1c1ccc(F)cc1 (centres undefined)	?	-9.6%	7.31µM*	i	9.1%	0.9%
CC(C)CC(=O)N1CCN(Cc2ccc(Cl)cc2)CC1	i	-2.9%	-5.7%	i	?	1.6%
COC(=O)c1ccc(Nc2cc(C)nc3ccc(C)cc23)cc1	?	-0.2%	18.4µM*	6.51µM*	18.4µM*	-1.6%
COCCN=c1scc(-c2ccc3c(c2)NC(=O)CO3)n1/N=C(\C)c1ccc(O)cc1	i	-1.5%	?	?	?	?
COC(=O)c1cc(NC(=O)c2cccc(C(F)(F)F)c2)c(=O)oc1C/C=N/OCc1cccc(Cl)c1Cl	i	24.0%	13.3%	i	18.4µM*	22.4µM*
C=CCOc1ccc(Br)cc1/C=C1/SC(=Nc2ccc(C(=O)O)cc2)NC1=O	i	-19.9%	-12.4%	?	8.2µM*	0.1%
Cc1ccc(CNC(=O)Cc2ccc(-n3cccc3)cc2)cc1	2.31µM*	-3.8%	4.11µM*	7.31µM*	5.8µM*	7.1%
COCCOC(=O)c1c(C)oc2ccc(NS(=O)(=O)c3ccc(C)cc3)cc12	8.2µM*	0.2%	-8.9%	i	16.4µM*	2.0%
COC(=O)CC1COc2ccccc2N1S(=O)(=O)c1ccc(Br)cc1 (centres undefined)	?	3.5%	10.3µM*	i	28.3%	3.3%
COc1ccc2c(c1)[C@H]1[C@H](CO2)[C@H](c2ccccc2)[C@]2(C)C(=O)Nc3cc(C)ccc3C(=O)N12	?	0.5%	?	i	?	1.4%
Cn1cc(C(=O)c2ccc(Cl)cc2)cc1-c1nc2ccccc2n1C	13µM*	0.1%	6.6%	i	?	-0.3%
CN(C)S(=O)(=O)c1ccc2c(c1)N(CC(=O)N1CCN(c3ccccc3F)CC1)CCS2	?	.	.	i	.	-0.9%
Cc1ccc(NC(=O)COC(=O)c2ccc([N+](=O)[O-])s2)c(C)c1	i	-3.8%	0.2%	i	7.8%	1.5%
